Hits are enriched below; roughly 1.3% of the tested compounds scored in any of these assays.
gsp ag: activates gsp, the McCune-Albright syndrome mutation. gsp mutant cells, cAMP HTRF, 30 min. Potency, µM (doses to about 76.9 µM), for the others: at the highest dose activation (cAMP increase), usual class: activators. 340,000 compounds, 0.13% hits. AID 624287; active means well fitted activation curve with a large enough effect; inconclusive means small, poorly fitted or top-dose-only effect, or another doubt; inactive means no such curve, though single readings can be large or run the other way; cell line not stated here;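 further: phosphodiesterase inhibitor Ro 20-1724 added with compounds to block cAMP breakdown; potency means the concentration at half of the fitted maximal effect; nearly all actives have a fitted effect of over 60% in size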
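Cells in DMEM/10% FBS with G418 were pretreated with compounds in DMSO plus […] (300 uM stock) for 30 min at 37C. cAMP was measured by HTRF (cAMP-d2 plus anti-cAMP antibody-K) after 30 min at room temperature.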
gsp antagonist: antagonists of gsp mutant (McCune-Albright syndrome) | 340,000 compounds, 0.4% hits | AID 624288 | gsp-mutant cells, cAMP HTRF, 30 min | Potency, µM (highest dose often 76.9 µM), without a hit: at the highest dose activity change, negative = inhibition, actives largely listed as inhibitors; calls by dose curve; cell line not stated here;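 further: intracellular cAMP measured with PDE inhibitor Ro 20-1724 present during compound exposure; potency means the concentration at half of the fitted maximal effect; on the % scale 0 is the no-effect control and ±100 the full control effect; nearly all actives have a fitted effect of over 65% in size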
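HTRF cAMP measurement after 30 min RT detection following 30 min, 37C compound treatment alongside […] (added as 300 uM solution) in G418-selected cells seeded at 2000/well and grown 16–24 h.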
RXFP1 antag: blocks the human relaxin receptor RXFP1; HEK293-RXFP1, relaxin-stimulated cAMP HTRF, 30 min; stronger effect = lower value; activity change, negative = inhibition, % at 57.5 µM; 350,000 compounds, 0.59% hits; AID 1259400;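 active means activity change of -60% or lower, but not beyond a set lower limit; inconclusive means change between -60% and -40%, or beyond the set limit; inactive means change above -40%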; further: on the % scale 0 is the no-effect control and ±100 the full control effect
Target sequence (Q9HBX9 whole entry, looked up): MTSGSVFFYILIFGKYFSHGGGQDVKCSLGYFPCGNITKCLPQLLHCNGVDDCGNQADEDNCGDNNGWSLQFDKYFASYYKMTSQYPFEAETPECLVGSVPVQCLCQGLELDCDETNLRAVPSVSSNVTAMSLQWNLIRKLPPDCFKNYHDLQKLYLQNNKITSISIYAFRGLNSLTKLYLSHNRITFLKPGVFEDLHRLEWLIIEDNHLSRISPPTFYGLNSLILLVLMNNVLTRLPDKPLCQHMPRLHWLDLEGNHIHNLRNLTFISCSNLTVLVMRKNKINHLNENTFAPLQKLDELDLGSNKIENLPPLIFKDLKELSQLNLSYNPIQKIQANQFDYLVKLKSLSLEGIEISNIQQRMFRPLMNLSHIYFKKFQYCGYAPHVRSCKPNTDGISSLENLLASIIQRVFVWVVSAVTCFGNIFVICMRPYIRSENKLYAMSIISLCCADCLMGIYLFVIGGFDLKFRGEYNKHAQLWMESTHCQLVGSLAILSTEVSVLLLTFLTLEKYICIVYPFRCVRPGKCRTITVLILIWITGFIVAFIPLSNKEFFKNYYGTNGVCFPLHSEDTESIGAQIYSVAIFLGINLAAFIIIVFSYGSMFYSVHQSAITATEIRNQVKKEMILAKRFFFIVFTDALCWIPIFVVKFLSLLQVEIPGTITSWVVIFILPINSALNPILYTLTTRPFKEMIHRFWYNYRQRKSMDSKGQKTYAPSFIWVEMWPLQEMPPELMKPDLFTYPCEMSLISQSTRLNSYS
RXFP1 ag: RXFP1 (human) receptor agonism | HEK293T-RXFP1 cAMP TR-FRET, 30 min; response scale: percent of porcine relaxin response, buffer zero | 370,000 compounds, 0.3% hits | Potency, µM (titrated, usually from 57.5 µM), inactives show top-dose activation, most hits filed as activators | AID 2676 | Q9HBX9; active means well fitted activation curve with a large enough effect; inconclusive means small, poorly fitted or top-dose-only effect; further: potency means the concentration at half of the fitted maximal effect; on the % scale 0 is the no-effect control and ±100 the full control effect; nearly all actives have a fitted effect of over 60% in size
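Agonist response is measured as cAMP accumulation in an RXFP1-transfected HEK293T line under PDE4 inhibition. Values are scaled between buffer-only and 29 nM porcine relaxin, and EC50s come from standard Hill equation fits.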
Akt phos inh: Akt phosphorylation inhibition. Neuro2A IGF-stimulated pAkt S473 HTRF, 20 min; stronger effect = lower value. activity change, % for hits at 50 µM. 360,000 compounds, 0.32% hits. AID 651550; in the data active means activity change below about -80%; inconclusive means mostly about -51% to -80%; further: on the % scale 0 is the no-effect control and ±100 the full control effect
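Single-point screen (50 µM final compound) in Neuro2A cells stimulated 20 min with 6 nM IGF at 37 deg C. After lysis, Ser473-phosphorylated Akt read by HTRF (ex 330 nm, em 615/665 nm) as the 665/615 ratio.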
* = called active by the depositor; i = inactive; ? = inconclusive; . = not tested or not shown; + = active, no number; [ ] = remark or other dose.

SMILES | gsp ag | gsp antagonist | RXFP1 antag | RXFP1 ag | Akt phos inh
COCCNCCCOc1ccc(C)cc1Br | -75% | 35µM* | -9 | -2% | i
COC(=O)c1c(NC(=O)CCCC(=O)O)sc(C)c1C | ? | -2% | -2 | 3% | i
Cc1nc(C)c(-c2ccc(SCC(=O)Nc3ccc(Cl)c(Cl)c3)nn2)s1 | . | . | -37 | ? | .
CC(C)S(=O)(=O)c1csc(C(=O)Nc2ccc(F)cc2)c1N | -6%[15.4 µM] | + | -6 | 3% | i
CC(C)n1nnnc1SCC(=O)c1ccc2c(c1)OCCO2 | 16% | -3% | -8 | 0% | i
Nc1ccc2c(c1)CN1C(=O)c3ccccc3C1=N2 | . | . | -15 | . | .
O=c1c2ccccc2nc(-c2ccc(Cl)cc2)n1CCCOc1ccccc1F | . | . | -5 | 16% | .
COc1ccc(NC(=O)CSC2=Nc3ccccc3C3=NC(CCC(=O)NCCc4ccccc4)C(=O)N23)c(OC)c1 (stereo not given) | . | . | ? | 1% | .
Cc1c(C(=O)N2CCOCC2)sc(NC(=O)c2ccc([N+](=O)[O-])cc2)c1C#N | 19%[15.4 µM] | 35µM* | 3 | -5% | i
CCN(C(=O)CCS(=O)(=O)c1ccc(Br)cc1)c1ccc2c(c1)OCO2 | -46% | -2% | 0 | 2% | -108%*
CC(=O)c1ccccc1OCC(O)CN1CCN(CCN2C(=O)c3cccc4cccc(c34)C2=O)CC1 (stereo not given) | -16%[15.4 µM] | 32µM* | -23 | 0% | i
CC1=C(C(=O)Nc2ccccc2)C(c2ccncc2)n2nnnc2N1 (stereo not given) | 3% | 16% | -4 | 1% | i
COc1ccccc1Nc1c2c(nc3ccc(NC(=O)c4ccccc4F)cc13)CCCC2 | . | . | -66* | 2% | .
CCCCNc1c(-c2cccc(-c3ccc(OC)cc3)c2)nc2cc(C)ccn12 | ? | 32µM* | . | . | i
Cc1nn(CCC(=O)O)c2nc(-c3cccnc3)cc(C(F)(F)F)c12 | -7% | 0% | -24 | 5% | i
CCN1CCN(c2ccc(S(=O)(=O)N3CCOCC3)cc2NC(=O)c2cccc([N+](=O)[O-])c2)CC1 | 25µM* | 9% | -4 | . | i
CCOc1cccc(OCCCCN2CCOCC2)c1 | -45% | 2% | -5 | 4% | -108%*
COc1ccc(-c2nc(-c3ccccc3)c(-c3ccc(O)cc3)[nH]2)cc1 | . | . | -104* | 2% | .
O=C1C=CC(=O)N1c1ccc2c(c1)C(NC(=O)C(F)(F)F)c1ccccc1-2 (stereo not given) | 0% | 7% | -97* | . | i
CC(=O)Nc1cc2c3c(c1)CCC(=O)N3CCC2 | 11% | 5% | 7 | -2% | i
Cn1c2cc([N+](=O)[O-])sc2c2cnn(Cc3ccccc3F)c(=O)c21 | . | . | . | 0% | .
Cc1ccc(-c2nc3cc(N)ccc3o2)cc1 | ? | 5% | 8 | 13% | i
Cc1cc(C)c(S(=O)(=O)N2CCN(c3ccccn3)CC2)c(C)c1 | 8%[15.4 µM] | -15% | -95* | -1% | i
O=C1CCSC2(C(=O)N(Cc3ccc(F)cc3)c3ccccc32)N1c1cccc(F)c1 (stereo not given) | . | . | ? | -1% | .
CC[C@H](C)[C@H](N)C(=O)O | . | . | -5 | . | .
SMILES | gsp ag | gsp antagonist | RXFP1 antag | RXFP1 ag | Akt phos inh
O=C(CCS(=O)(=O)c1ccc(Br)s1)NCc1cccs1 | -14% | 5% | -3 | 0% | -82%*
CCS(=O)(=O)c1ccc(OC)c(C(=O)OC)c1 | . | . | -27 | . | .
O=C(Nc1ccc([N+](=O)[O-])cc1Cl)c1cccc([N+](=O)[O-])c1 | -27% | . | 1 | . | i
O=C(CN1C(=O)/C(=C/c2ccc(F)cc2)SC1=S)NC1CCS(=O)(=O)C1 (stereo not given) | ? | -4% | -67* | -3% | i
CCOC(=O)c1c(/C=N/Nc2ccccc2)c2sc(C)cc2n1C | . | . | . | 5% | .
COc1cc(Cl)c(C)cc1NC(=O)Cn1ncc2c(=O)oc3ccccc3c21 | . | . | . | 4% | .
O=S(=O)(c1cccc(NC(=S)N2CCN(c3ccc(F)cc3)CC2)c1)C(F)F | -13% | ? | -2 | 0% | i
CN(C)CCN1C(=O)C(O)=C(C(=O)c2ccco2)C1c1ccccc1F (stereo not given) | ? | 13% | 1 | 9% | -121%*
Cc1ccc(-c2nc(C(=O)NCC3CCCO3)cc3c2[nH]c2ccccc23)cc1 (stereo not given) | . | ? | . | 0% | i
COc1ccc(C(=O)NC2CCCCCC2)cc1S(=O)(=O)N1CCCC1 | 4%[15.4 µM] | 11µM* | -4 | 1% | i
CC1CCN(C(=O)CN2c3ccc(Br)cc3-c3ccccc3S2(=O)=O)CC1 | . | . | -8 | 1% | .
O=C(NCCc1csc(-c2ccc(F)cc2)n1)c1cccs1 | . | . | -61* | 1% | .
CSc1ncc(C(=O)Nc2c(C)cccc2C)c(-c2ccccc2)n1 | . | . | 2 | ? | .
O=C1/C(=C/c2ccncc2)SC(=S)N1N1CCOCC1 | -4%[15.4 µM] | 1% | -34 | -1% | i
COc1ccc(-c2nnc(NC(=O)c3ccc(S(=O)(=O)N4CCCc5ccccc54)cc3)o2)cc1 | -1% | ? | -65* | 2% | i
COc1ccc(-c2nn3c(COc4ccccc4)nnc3s2)cc1OC | 7% | 15% | 3 | -3% | -117%*
Cn1c(=O)c2nc(SCC(=O)Nc3ccc(Cl)c(Cl)c3)n(C)c2n(C)c1=O | . | . | -10 | 4% | .
COc1cccc2c(C)cc3nnc(SCC(=O)Nc4ccc(C)cc4)n3c12 | . | . | -19 | 2% | .
COc1cccc(NC(=O)c2ccccc2-c2nc(-c3ccc(Cl)cc3)no2)c1 | 22% | -10% | 1 | 2% | -109%*
CCOc1ccc(Nc2cc(C)nc3ccc(C)cc23)cc1 | -15%[15.4 µM] | ? | -31 | . | i
CC(C)C[C@H](NC(=O)CNC(=O)[C@H](Cc1ccc(O)cc1)NC(=O)[C@H](CO)NC(=O)[C@H](Cc1c[nH]c2ccccc12)NC(=O)[C@H](Cc1cnc[nH]1)NC(=O)[C@@H]1CCC(=O)N1)C(=O)N[C@@H](CCCN=C(N)N)C(=O)N1CCC[C@H]1C(=O)NCC(N)=O (stereo in doubt) | . | . | 23 | . | .
O=C(Nc1ccc([N+](=O)[O-])cc1Cl)c1cc(Cl)ccc1O | . | 2µM* | -25 | 1% | i
CCOc1ncccc1C(=O)OCC(=O)N1CCN(S(=O)(=O)c2ccc(Cl)cc2)CC1 | 7.9µM* | -24% | -11 | 2% | i
COc1ccc(N2C(=O)CS(=O)(=O)C23C(=O)N(Cc2ccc(F)cc2)c2ccc(C)cc23)cc1 (stereo not given) | . | . | . | -2% | .
COc1cc2ccccc2cc1C(=O)Nc1ccc(Cc2ccncc2)cc1 | -4% | 35µM* | -15 | 1% | i
CC(C)n1ncc2c(C(=O)NCC(=O)Nc3ccccc3Br)cc(C3CC3)nc21 | 27% | -16% | -88* | -3% | i
COc1cc(C2Nc3c(F)cccc3C3C=CCC32)cc(Br)c1OC (stereo not given) | -4% | 1% | -65* | -2% | i
COc1cc(OC)c(NC(=O)c2c(C)oc3nc(C)nc(N4CCOCC4)c23)cc1Cl | . | . | 9 | 1% | .

Bioassay records deposited in PubChem by National Center for Advancing Translational Sciences (NCATS).
